# The sample as a whole holds a higher share of the strongest signals than the screen did.
# Legend:
# Test in all cases: glycan array binding signal (z-score within array); higher = stronger binding
# Details in all cases: glycan notation: IUPAC condensed, linker removed
# [1] = target: Fuc(a1-2)Gal(b1-3)GlcNAc(b1-2)Man(a1-3)[Fuc(a1-2)Gal(b1-3)GlcNAc(b1-2)Man(a1-6)]Man(b1-4)GlcNAc(b1-4)GlcNAc
# In short: (§1)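 Glycan array data came from 3228 arrays in the Consortium for Functional Glycomics database, and only arrays with an available protein sequence were kept. Glycan names were put into IUPAC-condensed notation, and columns mapping to the same glycan were averaged. The binding signal is a within-array Z-score, averaged across arrays of one protein sequence run at different concentrations or buffers and across linkers. A negative Z-score can be read as non-binding.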
# [2] = target: Fuc(a1-2)Gal(b1-4)GlcNAc(b1-3)GalNAc
# In short: as §1
# [3] = target: Fuc(a1-2)[Gal(a1-3)]Gal(b1-4)Glc
# In short: as §1
# [4] = target: Fuc(a1-2)[GalNAc(a1-4)]Gal(b1-4)GlcNAc
# In short: as §1
# [5] = target: Fuc(a1-3)[Gal(b1-4)]GlcNAc(b1-3)Gal(b1-3)[Fuc(a1-4)]GlcNAc
# In short: as §1
# [6] = target: Fuc(a1-3)[Gal3S(b1-4)]Glc
# In short: as §1
# [7] = target: Fuc(a1-3)[GalNAc(b1-4)]GlcNAc6S
# In short: as §1
# Gal(a1-3)GalNAc = target: Gal(a1-3)GalNAc
# In short: as §1
# Gal(a1-6)Glc = target: Gal(a1-6)Glc
# In short: as §1
# Gal(b1-3)GalNAc = target: Gal(b1-3)GalNAc
# In short: as §1
# [8] = target: Gal(b1-3)GlcNAc(a1-3)Gal(b1-4)GlcNAc
# In short: as §1
# [9] = target: Gal(b1-3)GlcNAc(b1-3)Gal(b1-4)GlcNAc(b1-2)Man(a1-3)[Gal(b1-3)GlcNAc(b1-3)Gal(b1-4)GlcNAc(b1-2)Man(a1-6)]Man(b1-4)GlcNAc(b1-4)GlcNAc
# In short: as §1
# [10] = target: Gal(b1-3)GlcNAc(b1-3)Gal(b1-4)GlcNAc(b1-6)[Gal(b1-3)GlcNAc(b1-3)]Gal(b1-4)Glc
# In short: as §1
# [11] = target: Gal(b1-3)[Fuc(a1-4)]GlcNAc(b1-3)Gal(b1-4)[Fuc(a1-3)]GlcNAc
# In short: as §1
# Gal(b1-4)Gal = target: Gal(b1-4)Gal
# In short: as §1
# [12] = target: Gal(b1-4)GlcNAc(b1-2)Man(a1-3)[Man(a1-6)]Man(b1-4)GlcNAc(b1-4)GlcNAc
# In short: as §1
# [13] = target: Gal(b1-4)GlcNAc(b1-3)Gal(b1-4)GlcNAc(b1-3)Gal(b1-4)GlcNAc(b1-2)Man(a1-3)[Gal(b1-4)GlcNAc(b1-3)Gal(b1-4)GlcNAc(b1-3)Gal(b1-4)GlcNAc(b1-2)Man(a1-6)]Man(b1-4)GlcNAc(b1-4)GlcNAc
# In short: as §1
# [14] = target: Gal(b1-4)GlcNAc(b1-3)Gal(b1-4)GlcNAc(b1-3)Gal(b1-4)GlcNAc(b1-3)Gal(b1-4)GlcNAc(b1-3)Gal(b1-4)GlcNAc(b1-2)Man(a1-3)[Gal(b1-4)GlcNAc(b1-3)Gal(b1-4)GlcNAc(b1-3)Gal(b1-4)GlcNAc(b1-3)Gal(b1-4)GlcNAc(b1-3)Gal(b1-4)GlcNAc(b1-2)Man(a1-6)]Man(b1-4)GlcNAc(b1-4)GlcNAc
# In short: as §1
# [15] = target: Gal(b1-4)GlcNAc(b1-3)Gal(b1-4)GlcNAc(b1-3)Gal(b1-4)GlcNAc(b1-3)Gal(b1-4)GlcNAc(b1-3)Gal(b1-4)GlcNAc(b1-2)Man(a1-3)[Gal(b1-4)GlcNAc(b1-3)Gal(b1-4)GlcNAc(b1-3)Gal(b1-4)GlcNAc(b1-3)Gal(b1-4)GlcNAc(b1-3)Gal(b1-4)GlcNAc(b1-2)Man(a1-6)]Man(b1-4)GlcNAc(b1-4)[Fuc(a1-6)]GlcNAc
# In short: as §1
# [16] = target: Gal(b1-4)GlcNAc(b1-3)Gal(b1-4)GlcNAc(b1-3)Gal(b1-4)GlcNAc(b1-3)Gal(b1-4)GlcNAc(b1-3)Gal(b1-4)GlcNAc(b1-2)[Gal(b1-4)GlcNAc(b1-3)Gal(b1-4)GlcNAc(b1-3)Gal(b1-4)GlcNAc(b1-3)Gal(b1-4)GlcNAc(b1-3)Gal(b1-4)GlcNAc(b1-6)]Man(a1-6)[Gal(b1-4)GlcNAc(b1-3)Gal(b1-4)GlcNAc(b1-3)Gal(b1-4)GlcNAc(b1-3)Gal(b1-4)GlcNAc(b1-3)Gal(b1-4)GlcNAc(b1-2)Man(a1-3)]Man(b1-4)GlcNAc(b1-4)[Fuc(a1-6)]GlcNAc
# In short: as §1
# [17] = target: Gal(b1-4)GlcNAc(b1-6)Gal(b1-4)GlcNAc
# In short: as §1
# Gal3S(b1-4)GlcNAc = target: Gal3S(b1-4)GlcNAc
# In short: as §1
# Gal6S(b1-3)GlcNAc = target: Gal6S(b1-3)GlcNAc
# In short: as §1
# GalNAc(b1-4)GlcNAc = target: GalNAc(b1-4)GlcNAc
# In short: as §1
# [18] = target: GlcNAc(b1-2)[GlcNAc(b1-6)]Man(a1-6)[GlcNAc(b1-4)][GlcNAc(b1-2)Man(a1-3)]Man(b1-4)GlcNAc(b1-4)GlcNAc
# In short: as §1
# [19] = target: GlcNAc(b1-3)Gal(b1-4)GlcNAc(b1-3)Gal(b1-4)GlcNAc(b1-3)Gal(b1-4)GlcNAc(b1-3)Gal(b1-4)GlcNAc(b1-2)Man(a1-3)[GlcNAc(b1-3)Gal(b1-4)GlcNAc(b1-3)Gal(b1-4)GlcNAc(b1-3)Gal(b1-4)GlcNAc(b1-3)Gal(b1-4)GlcNAc(b1-2)Man(a1-6)]Man(b1-4)GlcNAc(b1-4)[Fuc(a1-6)]GlcNAc
# In short: as §1
# GlcNAc(b1-4)GlcNAc = target: GlcNAc(b1-4)GlcNAc
# In short: as §1
# Kdn(a2-3)Gal(b1-4)Glc = target: Kdn(a2-3)Gal(b1-4)Glc
# In short: as §1
# Kdn(a2-3)Gal(b1-4)GlcNAc = target: Kdn(a2-3)Gal(b1-4)GlcNAc
# In short: as §1
# Man(a1-2)Man(a1-3)Man = target: Man(a1-2)Man(a1-3)Man
# In short: as §1
# [20] = target: Man(a1-2)Man(a1-3)[Man(a1-2)Man(a1-6)]Man(a1-6)[Man(a1-2)Man(a1-2)Man(a1-3)]Man
# In short: as §1
# [21] = target: Neu5Ac(a2-3)Gal(b1-3)GalNAc(b1-3)Gal(a1-4)Gal(b1-4)Glc
# In short: as §1
# [22] = target: Neu5Ac(a2-3)Gal(b1-3)GlcNAc(b1-6)GalNAc
# In short: as §1
# [23] = target: Neu5Ac(a2-3)Gal(b1-3)[Fuc(a1-4)]GlcNAc(b1-3)Gal(b1-3)[Fuc(a1-4)]GlcNAc
# In short: as §1
# [24] = target: Neu5Ac(a2-3)Gal(b1-4)GlcNAc(b1-2)Man(a1-3)[Neu5Ac(a2-6)Gal(b1-4)GlcNAc(b1-2)Man(a1-6)]Man(b1-4)GlcNAc(b1-4)GlcNAc
# In short: as §1
# [25] = target: Neu5Ac(a2-3)Gal(b1-4)GlcNAc(b1-2)[Neu5Ac(a2-3)Gal(b1-4)GlcNAc(b1-4)]Man(a1-3)[GlcNAc(b1-4)][Neu5Ac(a2-3)Gal(b1-4)GlcNAc(b1-2)[Neu5Ac(a2-3)Gal(b1-4)GlcNAc(b1-6)]Man(a1-6)]Man(b1-4)GlcNAc(b1-4)GlcNAc
# In short: as §1
# [26] = target: Neu5Ac(a2-3)Gal(b1-4)GlcNAc(b1-3)Gal(b1-4)GlcNAc(b1-3)[Neu5Ac(a2-3)Gal(b1-4)GlcNAc(b1-3)Gal(b1-4)GlcNAc(b1-6)]GalNAc
# In short: as §1
# [27] = target: Neu5Ac(a2-3)Gal(b1-4)[Fuc(a1-3)]GlcNAc(b1-2)Man
# In short: as §1
# [28] = target: Neu5Ac(a2-3)[GalNAc(b1-4)]Gal(b1-4)GlcNAc
# In short: as §1
# [29] = target: Neu5Ac(a2-6)Gal(b1-4)GlcNAc(b1-3)Gal(b1-4)[Fuc(a1-3)]GlcNAc(b1-3)Gal(b1-4)[Fuc(a1-3)]GlcNAc
# In short: as §1
# [30] = target: Neu5Ac(a2-8)Neu5Ac(a2-8)Neu5Ac
# In short: as §1
# Neu5Gc(a2-3)Gal(b1-4)Glc = target: Neu5Gc(a2-3)Gal(b1-4)Glc
# In short: as §1
# [31] = target: Neu5Gc(a2-3)Gal(b1-4)[Fuc(a1-3)]GlcNAc
# In short: as §1
# [32] = target: Neu5Gc(a2-8)Neu5Gc(a2-6)Gal(b1-4)GlcNAc
# In short: as §1
binder,measurement,setting,value
Als3-2 (Candida albicans) (protein) KTITGVFNSFNSLTWSNAATYNYKGPGTPTWNAVLGWSLDGTSASPGDTFTLNMPCVFKFTTSQTSVDLTAHGVKYATCQFQAGEEFMTFSTLTCTVSNTLTPSIKALGTVTLPLAFNVGGTGSSVDLEDSKCFTAGTNTVTFNDGGKKISINVDFERSNVDPKGYLTD,glycan array binding signal (z-score),[1],7.12
same,glycan array binding signal (z-score),[2],9.17
same,glycan array binding signal (z-score),[3],-0.338
same,glycan array binding signal (z-score),[4],-0.444
same,glycan array binding signal (z-score),[5],3.23
same,glycan array binding signal (z-score),[6],-0.64
same,glycan array binding signal (z-score),[7],0.076
same,glycan array binding signal (z-score),Gal(a1-3)GalNAc,-0.308
same,glycan array binding signal (z-score),Gal(a1-6)Glc,-0.625
same,glycan array binding signal (z-score),Gal(b1-3)GalNAc,-0.398
same,glycan array binding signal (z-score),[8],-0.203
same,glycan array binding signal (z-score),[9],2.3
same,glycan array binding signal (z-score),[10],-0.603
same,glycan array binding signal (z-score),[11],-0.461
same,glycan array binding signal (z-score),Gal(b1-4)Gal,-0.552
same,glycan array binding signal (z-score),[12],0.449
same,glycan array binding signal (z-score),[13],3.26
same,glycan array binding signal (z-score),[14],5.24
same,glycan array binding signal (z-score),[15],3.26
same,glycan array binding signal (z-score),[16],3.16
same,glycan array binding signal (z-score),[17],1.11
same,glycan array binding signal (z-score),Gal3S(b1-4)GlcNAc,0.36
same,glycan array binding signal (z-score),Gal6S(b1-3)GlcNAc,3.68
same,glycan array binding signal (z-score),GalNAc(b1-4)GlcNAc,0.934
same,glycan array binding signal (z-score),[18],-0.7
same,glycan array binding signal (z-score),[19],3.13
same,glycan array binding signal (z-score),GlcNAc(b1-4)GlcNAc,0.531
same,glycan array binding signal (z-score),Kdn(a2-3)Gal(b1-4)Glc,-0.075
same,glycan array binding signal (z-score),Kdn(a2-3)Gal(b1-4)GlcNAc,-0.528
same,glycan array binding signal (z-score),Man(a1-2)Man(a1-3)Man,-0.511
same,glycan array binding signal (z-score),[20],-0.73
same,glycan array binding signal (z-score),[21],-0.583
same,glycan array binding signal (z-score),[22],1.45
same,glycan array binding signal (z-score),[23],-0.524
same,glycan array binding signal (z-score),[24],-0.401
same,glycan array binding signal (z-score),[25],3.2
same,glycan array binding signal (z-score),[26],6.15
same,glycan array binding signal (z-score),[27],0.73
same,glycan array binding signal (z-score),[28],-0.449
same,glycan array binding signal (z-score),[29],-0.584
same,glycan array binding signal (z-score),[30],-0.398
same,glycan array binding signal (z-score),Neu5Gc(a2-3)Gal(b1-4)Glc,0.047
same,glycan array binding signal (z-score),[31],-0.059
same,glycan array binding signal (z-score),[32],-0.628
